# Values joined by “and” are separate entries in the source; they are usually repeats but may differ in a detail not shown here. Equal values may be shown once. Inconclusive results are not listed. For some assays here: Measured potencies and affinities stand elsewhere. Active and inactive are the calls of the source. Unless noted, the rule behind the calls is not given here.
# Tests used:
# [1] = target: 6-phosphogluconate dehydrogenase, decarboxylating (Homo sapiens) (UniProt P52209); test: inhibition of human phosphogluconate dehydrogenase – biochemical, recombinant enzyme, NADPH absorbance, primary screen (AID 1159550;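 active = at least 20% inhibition of 6-phosphogluconate dehydrogenase activity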); settings: recombinant 6PGD, NADPH absorbance 341 nm; at 10 µM; stronger effect = higher value
# [2] = EMT-state selective cytotoxicity in co-culture – imaging, PC-3E GFP, TEM4-18 mCherry, primary screen (AID 1345086;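 active = compounds killing one labelled cell type while sparing the other, by normalised counts and ratio limits, not self-fluorescent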;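 for all read-outs here: cells exposed to compound for 72 h before imaging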;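 for red/green cell ratio (normalised): normalised mesenchymal count divided by normalised epithelial count so high means epithelial killing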); settings: PC-3E GFP / TEM4-18 mCherry co-culture, imaging cell counts, at 1 µM; for red/green cell ratio (normalised): actives lie on both sides, counts scaled to control wells, 1 = unselective
# [3] = target: Mitogen-activated protein kinase 7 (Homo sapiens) (UniProt Q13164); test: Gal4-ERK5 driven luciferase induction – cell-based, HTS, primary screen (AID 1508626;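 active = luciferase signal above three times the same-plate solvent-only control wells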;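 note: luciferase driven by Gal4-ERK5 fusion binding five Gal4 sites before minimal TATA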); settings: HeLa Gal4-ERK5 transactivation, 18 h, at 5 µM, stronger effect = higher value
# [4] = blockers of polyQ-driven CASP3 activation – cell-based (AID 1583); settings: polyglutamine-induced caspase-3 activation, cell assay; stronger effect = higher value;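 tested at 10 µM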
# [5] = yeast 75Q aggregation reduction – 75Q-TubU reporter (AID 1593); settings: Yeast 75Q polyglutamine aggregation reporter
# [6] = restoration of touch response, mutant HTT neurons – whole organism, C. elegans mechanosensory neurons, N-terminal huntingtin (AID 1599); settings: C. elegans polyQ-huntingtin mechanosensory neurons, stronger effect = higher value
# [7] = blockers of cytochrome c efflux from mitochondria – biochemical, purified mitochondria (AID 1603); settings: stronger effect = lower value;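 note: mouse liver mitochondria challenged with calcium chloride; signal normalized to the plate average as 100%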
# [8] = polyglutamine aggregate formation blockers (AID 1604); settings: polyglutamine-induced protein aggregation inhibition assay; stronger effect = higher value; tested at 2.5 µM
# [9] = glutamate transport activators, MN-1 cells, MN-1 cell line (AID 1612); settings: MN-1 motor neuron cells, stronger effect = higher value;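 note: tested at 1 µM final; 0% = mean of DMSO vehicle wells on each plate; positive means more glutamate uptake than control and negative means less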
# [10] = GFP-Q80 aggregate reduction, neuronal-like cells, cell-based, NGF-treated PC12, GFPQ80 (AID 1614); settings: PC12 NGF-treated GFP-polyQ80 inclusion reduction;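 note: lower means fewer inclusions and 0 means no inclusions at all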
# [11] = 75Q-TubH aggregate inhibition, S. cerevisiae, yeast (AID 1616); settings: S. cerevisiae 75Q-TubH polyglutamine aggregation suppression; stronger effect = higher value
# [12] = compounds altering circadian rhythm period length – cell-based, LOPAC library, luminescence reporter (AID 2774); settings: circadian reporter cells, at 7 µM, actives lie on both sides;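 note: values are relative to mean of DMSO wells on each plate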
# [13] = compounds altering viability of human ES cells (AID 493140); settings: human embryonic stem cell survival screen; stronger effect = higher value;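 note: cells exposed to compounds for four days before counting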
# [14] = P. berghei load reduction in hepatocytes – cell-based, HepG2, luciferase luminescence, HepG2 viability, primary screen (AID 624349; in the data active = parasite load remaining mostly below about 12%, no sharp cut-off; inactive = mostly above about 10%;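 note: 100% = mean of DMSO negative control wells on the same plate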); settings: P. berghei liver stage in HepG2, luciferase luminescence, concentration not given here; parasite load remaining: stronger effect = lower value; viability: measured here: HepG2 viability without parasites
# [15] = test system: Hepatitis C virus NS3 helicase; test: blockers of NS3h binding to ssDNA – biochemical, fluorescence polarization, LOPAC1280 library, primary screen (AID 687035; in the data active = inhibition above about 37%); settings: Purified HCV NS3 helicase, Cy5-dT15 ssDNA binding fluorescence polarization; stronger effect = higher value; concentration not given here
# [16] = compounds altering Cy5-DNA-NS3h complex signal – biochemical, LOPAC1280, artefact control for HCV NS3 helicase inhibitor project (AID 687037); settings: Cy5-DNA-NS3h complex fluorescence interference counterscreen
# [17] = test system: Aerobactin synthetase IucA (Klebsiella pneumoniae); test: inhibition of K. pneumoniae IucA enzyme – biochemical, Tocris library, absorbance (AID 1345561); settings: purified IucA enzyme assay, absorbance (OD) read-out; stronger effect = lower value;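 tested at 8 µM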;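 note: 100% = enzyme without compound and 0% = no enzyme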
# [18] = viability loss in pontine glioma line – cell-based, SU-DIPG-XIII, MIPE4.0, CellTiter-Glo, qHTS, dose response (AID 1347061; cut-off not given, nearly all actives have AC50 up to about 37 µM;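 note: cells exposed to compound for 48 hours before readout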); settings: CellTiter-Glo ATP luminescence
# [19] = viability loss in pontine glioma line – cell-based, JHH-DIPG-1, MIPE4.0, CellTiter-Glo, qHTS, dose response (AID 1347062; cut-off not given, nearly all actives have AC50 up to about 27 µM); settings: JHH-DIPG-1 viability, CellTiter-Glo ATP luminescence
# [20] = blockers of cellular phospholipid synthesis – cell-based, LOPAC library, screen 4, primary screen (AID 1347384); settings: animal cells, phospholipid biosynthesis inhibition screen; at 10 µM
# [21] = MELAS cybrid and Rieske KO viability enhancers – cell-based, MELAS cybrids, Rieske KO mouse fibroblasts, CellTiter-Glo, primary screen (AID 1508586;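 active = mean z-score across replicates of 1.96 or higher in either the MELAS or the Rieske mutant cell line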;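 note: z relative to plate mean and SD of compound and empty wells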); settings: low glucose
# [22] = target: NAD(+) hydrolase SARM1 (Homo sapiens) (UniProt Q6SZW1); test: blocking NAD cleavage by SARM1 SAM-TIR – cell lysate, NAD-Glo luminescence (AID 1508614;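 active = compound whose remaining NAD level is above about 45 nM, limit read from the data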;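 note: higher remaining NAD means stronger inhibition of SARM1 NADase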); settings: SAM-TIR HEK293T lysate NADase, at 1 µM, stronger effect = higher value
# [23] = galactose survival enhancers in mitochondrial complex I cybrids – cell-based, galactose medium, ATP luminescence, primary screen (AID 1645843;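 active = z-score of at least 1.8 in each of two replicates, scored against plate mean and spread of sample wells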;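 note: positive z means more ATP and so rescue of galactose-driven cybrid death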); settings: complex I mutant cybrid cells, 72 h, stronger effect = higher value
# [24] = viability loss in pontine glioma line – cell-based, SU-DIPG-IV, MIPE4.0, CellTiter-Glo, qHTS, dose response (AID 1347063; cut-off not given, nearly all actives have AC50 up to about 30 µM;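 note: compound exposure lasted 48 hours before the viability readout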); settings: CellTiter-Glo ATP luminescence
# [25] = growth inhibition of DIPG cells – cell-based, MIPE4.0 library, CellTiter-Glo luminescence, qHTS (AID 1347066; cut-off not given, nearly all actives have AC50 up to about 30 µM;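 note: cells exposed to compound for 48 hours before readout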); settings: SU-DIPG-VI viability, CellTiter-Glo ATP luminescence
# [26] = JHH-DIPG-1 glioma cell viability, MIPE5.0 library, CellTiter-Glo luminescence, qHTS (AID 1347067; cut-off not given, nearly all actives have AC50 up to about 26 µM;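 note: cells exposed to compound for 48 hours before readout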); settings: JHH-DIPG-1 glioma viability, CellTiter-Glo ATP luminescence
# [27] = growth inhibition of DIPG cells – cell-based, MIPE5.0 library, qHTS (AID 1347068; cut-off not given, nearly all actives have IC50 up to about 30 µM); settings: SU-DIPG-XXV viability
# [28] = rescue of PC12 cells from polyQ htt toxicity – LDH release (AID 1610); settings: PC12 mutant huntingtin toxicity, final LDH at 4 uM, stronger effect = lower value
# [29] = measured here: epithelial PC-3E GFP cell survival
# [30] = measured here: mesenchymal TEM4-18 mCherry cell survival
# [31] = MELAS cybrid survival, CellTiter-Glo 48 h, stronger effect = higher value
# [32] = Rieske KO mouse fibroblast survival, CellTiter-Glo 72 h
# Sequence of 6-phosphogluconate dehydrogenase, decarboxylating (Homo sapiens) (P52209 whole entry, looked up): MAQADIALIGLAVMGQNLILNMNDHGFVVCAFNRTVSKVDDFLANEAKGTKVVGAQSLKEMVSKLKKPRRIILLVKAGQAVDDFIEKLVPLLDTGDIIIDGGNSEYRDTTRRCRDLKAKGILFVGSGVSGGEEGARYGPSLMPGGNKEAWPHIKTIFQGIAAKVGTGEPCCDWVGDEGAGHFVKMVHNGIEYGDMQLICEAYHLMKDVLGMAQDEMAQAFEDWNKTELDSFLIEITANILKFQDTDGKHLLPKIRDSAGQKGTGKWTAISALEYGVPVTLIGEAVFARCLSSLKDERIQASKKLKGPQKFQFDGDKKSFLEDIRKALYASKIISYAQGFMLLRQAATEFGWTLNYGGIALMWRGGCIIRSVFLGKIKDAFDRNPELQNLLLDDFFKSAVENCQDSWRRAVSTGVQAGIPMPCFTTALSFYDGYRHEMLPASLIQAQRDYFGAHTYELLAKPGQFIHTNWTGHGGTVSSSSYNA
# Sequence of Mitogen-activated protein kinase 7 (Homo sapiens) (Q13164 whole entry, looked up, the tested form may be a part): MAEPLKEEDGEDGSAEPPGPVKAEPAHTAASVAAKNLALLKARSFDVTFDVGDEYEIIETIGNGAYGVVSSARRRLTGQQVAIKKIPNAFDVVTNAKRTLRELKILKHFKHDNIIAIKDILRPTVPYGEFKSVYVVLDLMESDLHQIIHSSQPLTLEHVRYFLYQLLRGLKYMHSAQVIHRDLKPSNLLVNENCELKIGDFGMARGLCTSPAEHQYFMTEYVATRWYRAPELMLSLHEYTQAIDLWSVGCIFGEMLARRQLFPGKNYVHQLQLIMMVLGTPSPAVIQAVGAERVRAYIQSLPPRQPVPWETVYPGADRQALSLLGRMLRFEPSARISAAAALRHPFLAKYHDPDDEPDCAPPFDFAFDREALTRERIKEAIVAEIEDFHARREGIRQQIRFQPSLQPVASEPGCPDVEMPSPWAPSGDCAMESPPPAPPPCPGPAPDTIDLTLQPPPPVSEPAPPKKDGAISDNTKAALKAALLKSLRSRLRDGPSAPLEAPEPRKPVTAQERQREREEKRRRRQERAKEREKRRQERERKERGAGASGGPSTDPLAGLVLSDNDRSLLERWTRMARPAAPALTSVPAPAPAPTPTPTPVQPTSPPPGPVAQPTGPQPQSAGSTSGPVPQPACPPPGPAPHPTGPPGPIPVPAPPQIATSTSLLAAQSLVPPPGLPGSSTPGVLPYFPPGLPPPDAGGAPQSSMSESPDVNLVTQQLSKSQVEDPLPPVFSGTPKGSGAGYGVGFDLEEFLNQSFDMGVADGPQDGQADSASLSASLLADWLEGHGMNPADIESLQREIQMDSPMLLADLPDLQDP
# Sequence of NAD(+) hydrolase SARM1 (Homo sapiens) (Q6SZW1 whole entry, looked up): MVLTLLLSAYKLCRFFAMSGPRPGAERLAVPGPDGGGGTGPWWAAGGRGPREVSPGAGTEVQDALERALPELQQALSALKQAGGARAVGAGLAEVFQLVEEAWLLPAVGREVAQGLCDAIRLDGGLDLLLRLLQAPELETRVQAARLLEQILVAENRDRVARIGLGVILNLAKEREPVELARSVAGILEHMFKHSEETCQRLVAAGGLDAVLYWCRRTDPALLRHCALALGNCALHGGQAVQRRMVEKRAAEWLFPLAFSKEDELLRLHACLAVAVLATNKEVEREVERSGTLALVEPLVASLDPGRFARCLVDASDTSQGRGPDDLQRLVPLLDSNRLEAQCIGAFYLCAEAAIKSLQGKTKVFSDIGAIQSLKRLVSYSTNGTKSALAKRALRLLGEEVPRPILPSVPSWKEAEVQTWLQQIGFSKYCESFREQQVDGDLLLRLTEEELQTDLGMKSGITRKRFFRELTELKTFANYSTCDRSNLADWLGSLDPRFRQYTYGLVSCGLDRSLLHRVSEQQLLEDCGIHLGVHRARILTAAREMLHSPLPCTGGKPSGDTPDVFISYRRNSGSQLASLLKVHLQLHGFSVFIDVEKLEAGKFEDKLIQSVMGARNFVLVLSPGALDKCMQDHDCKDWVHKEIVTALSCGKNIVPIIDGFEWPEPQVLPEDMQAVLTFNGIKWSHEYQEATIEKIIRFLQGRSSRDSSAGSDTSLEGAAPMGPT
smiles,measurement,setting,value
C#CCCCCCCCCCCCC(O)CC(O)CO (centres undefined),inhibition,[1],6.35% (inactive)
same,red/green cell ratio (normalised),[2],0.88 (inactive)
same,normalised cell number,[2]; [29],0.94
same,normalised cell number,[2]; [30],0.82
same,luciferase signal,[3],52 AU (inactive)
CCN1CCCC1CNC(=O)c1cc(S(N)(=O)=O)ccc1OC (centres undefined),inhibition,[4],17.6%
same,score,[5],1.43
same,rescue above control,[6],3.11
same,cytochrome c release ratio,[7],0.88
same,inhibition of aggregation,[8],59.1%
same,glutamate uptake change,[9],-6.59%
same,inclusion score,[10],1.5
same,aggregation suppression score,[11],1.43
same,period change,[12],-0.06 h (inactive)
same,survival,[13],17.8 (inactive)
same,parasite load remaining,[14],39.8% (inactive) and 78.3% (inactive)
same,viability,[14],52.6% and 93.4%
same,inhibition,[15],-1% (inactive)
same,fluorescence ratio (interference),[16],1.1 (inactive)
same,inhibition,[1],-9.64% (inactive)
same,remaining activity,[17],107% (inactive)
same,outcome,[18],inactive
same,outcome,[19],inactive
same,outcome,[20],inactive
same,z-score,[21]; [31],-0.0383 (inactive) and -0.359 (inactive)
same,z-score,[21]; [32],0.0677 and 0.0684
same,remaining NAD,[22],10 nM (inactive)
same,luciferase signal,[3],56 AU (inactive)
same,z-score,[23],0.32 (inactive) and 0.4 (inactive) and 0.185 (inactive)
CC(C)[C@@H]1CC[C@@H](C)CC1=O,inhibition,[1],15.9% (inactive)
same,red/green cell ratio (normalised),[2],0.93 (inactive)
same,normalised cell number,[2]; [29],1.16
same,normalised cell number,[2]; [30],1.08
same,luciferase signal,[3],52 AU (inactive)
O=c1c(-c2ccc(O)cc2)coc2cc(O)ccc12,inhibition,[4],-30.4%
same,score,[5],1
same,rescue above control,[6],2.42
same,cytochrome c release ratio,[7],0.87
same,inhibition of aggregation,[8],27.9%
same,glutamate uptake change,[9],12%
same,inclusion score,[10],2
same,aggregation suppression score,[11],1.43
same,period change,[12],0.115 h (inactive)
same,survival,[13],70.6 (inactive)
same,parasite load remaining,[14],225% (inactive)
same,viability,[14],94.2%
same,inhibition,[15],-4% (inactive)
same,fluorescence ratio (interference),[16],1 (inactive)
same,inhibition,[1],6.36% (inactive)
same,remaining activity,[17],111% (inactive)
same,outcome,[18],inactive
same,outcome,[19],inactive
same,outcome,[24],inactive
same,outcome,[25],inactive
same,outcome,[26],inactive
same,outcome,[27],inactive
same,outcome,[20],inactive
same,z-score,[21]; [31],-0.189 (inactive)
same,z-score,[21]; [32],-0.724
same,luciferase signal,[3],120 AU (inactive)
same,z-score,[23],0.775 (inactive) and 0.485 (inactive)
O=C1C=CC(=C(c2ccc(O)cc2)c2ccc(O)cc2)C=C1,inhibition,[4],28.5%
same,score,[5],1.1
same,rescue above control,[6],-3.26
same,cytochrome c release ratio,[7],1.26
same,inhibition of aggregation,[8],83.1%
same,normalised LDH release,[28],0.611
same,glutamate uptake change,[9],-0.24%
same,aggregation suppression score,[11],1.13
same,inhibition,[1],7.03% (inactive)
same,red/green cell ratio (normalised),[2],0.79 (inactive)
same,normalised cell number,[2]; [29],1.03
same,normalised cell number,[2]; [30],0.82
same,luciferase signal,[3],148 AU (inactive)

# Reference: PubChem BioAssay
